Source: the supplement of paper PMC9023506
Where a name gives a salt, the structure may show the parent alone.

Tested on: Danio rerio larvae (5 dpf)
Test: activity during first hour (no stimuli), difference vs DMSO (percentage points (treated minus DMSO)); higher = more of the behaviour than the DMSO vehicle control
Conditions: 10 µM; exposure time: 3 h pre-incubation + 3 h imaging
Protocol: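 5-dpf wild-type zebrafish larvae were imaged in 96-well plates. They were treated with 190 Tocris FDA-approved drugs at 10 µM (1 µl/ml DMSO) for 3 h before and 3 h during imaging at 28.5 °C, 48 larvae per drug. Automated image analysis gave % time moving and optomotor responses. Values are drug group mean minus DMSO vehicle mean (n=844), in percentage points, for 10 behaviours.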

Structure (SMILES) | activity during first hour
O=C1CCc2cc(OCCCCc3nnnn3C3CCCCC3)ccc2N1 [Cilostazol] | 10.3
CC(C)(C(=O)c1cccnc1)c1cccnc1 [Metyrapone] | -5.92
CN(C)CCc1c[nH]c2ccc(Cn3cncn3)cc12 [Rizatriptan benzoate] | -2.37
CC(C)c1nc(N(C)S(C)(=O)=O)nc(-c2ccc(F)cc2)c1/C=C/[C@@H](O)C[C@@H](O)CC(=O)O [Rosuvastatin calcium] | 3.37
OCCOCCN1CCN(C2=Nc3ccccc3Sc3ccccc32)CC1 [Quetiapine hemifumarate] | 12.9
O=C(O[C@@H]1C[C@@H]2C[C@H]3C[C@H](C1)N2CC3=O)c1c[nH]c2ccccc12 [Dolasetron mesylate] | -1.16
CN1CCN2c3ncccc3Cc3ccccc3C2C1 (stereo not given) [Mirtazapine] | 11.7
COc1ccccc1OCC(O)CN1CCN(CC(=O)Nc2c(C)cccc2C)CC1 (stereo not given) [Ranolazine dihydrochloride] | 10.4
Cn1cnc([N+](=O)[O-])c1Sc1ncnc2[nH]cnc12 [Azathioprine] | 7.36
CC/C(=C(\c1ccccc1)c1ccc(OCCN(C)C)cc1)c1ccccc1 [Tamoxifen citrate] | 31.4
Cc1nc(-c2ccc(OCC(C)C)c(C#N)c2)sc1C(=O)O [Febuxostat] | -0.179
CNCc1ccc(-c2[nH]c3cc(F)cc4c3c2CCNC4=O)cc1 [Rucaparib camsylate] | -13.6
CCOc1nc2cccc(C(=O)O)c2n1Cc1ccc(-c2ccccc2-c2nnn[nH]2)cc1 [Candesartan] | 4.62
C[C@]12CC[C@@H]3c4ccc(O)cc4C[C@@H](CCCCCCCCC[S+]([O-])CCCC(F)(F)C(F)(F)F)[C@H]3[C@@H]1CC[C@@H]2O (stereo not given in full) | 7.08
CC(=O)Oc1ccccc1C(=O)O [Aspirin] | -0.0609
COc1cc2nc(N3CCN(C(=O)c4ccco4)CC3)nc(N)c2cc1OC [Prazosin hydrochloride] | -3.12
O=c1[nH]c(=O)n([C@H]2C[C@H](O)[C@@H](CO)O2)cc1C(F)(F)F [Trifluorothymidine] | 1.96
COc1ccc(-c2ccc3cc(C(=O)O)ccc3c2)cc1C12CC3CC(CC(C3)C1)C2 [Adapalene] | -0.0907
CC(C)(C(=O)O)c1ccc(C(O)CCCN2CCC(C(O)(c3ccccc3)c3ccccc3)CC2)cc1 (stereo not given) [Fexofenadine hydrochloride] | 5.4
COc1cccc2c1C(=O)c1c(O)c3c(c(O)c1C2=O)C[C@@](O)(C(=O)CO)C[C@@H]3O[C@H]1C[C@H](N)[C@H](O)[C@H](C)O1 [Doxorubicin hydrochloride] | -5.82

Structure (SMILES) | activity during first hour
CN1CC[C@@H](NC(=O)Nc2ccc(C#N)cc2)C[C@@H]1c1nc2ccccc2[nH]1 | -8.92
N#Cc1ccc2[nH]cc(CCCCN3CCN(c4ccc5oc(C(N)=O)cc5c4)CC3)c2c1 [Vilazodone hydrochloride] | -24.1
Cc1ccsc1C(=CCCN1CCC[C@@H](C(=O)O)C1)c1sccc1C [Tiagabine hydrochloride] | 7.01
Cc1ccccc1C(=O)Nc1ccc(C(=O)N2CCCC(O)c3cc(Cl)ccc32)c(C)c1 (stereo not given) [Tolvaptan] | 1.26
CCCc1nn(C)c2c(=O)[nH]c(-c3cc(S(=O)(=O)N4CCN(C)CC4)ccc3OCC)nc12 [Sildenafil citrate] | -13.4
CCCCC(=O)N(Cc1ccc(-c2ccccc2-c2nnn[nH]2)cc1)[C@H](C(=O)O)C(C)C [Valsartan] | 4.88
CC1=Nc2ccc(Cl)cc2S(=O)(=O)N1 [Diazoxide] | 6.7
CCC(C)(C)C(=O)O[C@H]1C[C@@H](C)C=C2C=C[C@H](C)[C@H](CC[C@@H]3C[C@@H](O)CC(=O)O3)[C@H]21 [Simvastatin] | 7.12
COc1cc(Nc2c(C#N)cnc3cc(OCCCN4CCN(C)CC4)c(OC)cc23)c(Cl)cc1Cl [Bosutinib] | -16.6
CCCc1nc2c(C)cc(-c3nc4ccccc4n3C)cc2n1Cc1ccc(-c2ccccc2C(=O)O)cc1 [Telmisartan] | -6.28
Cc1c(-c2ccc(O)cc2)n(Cc2ccc(OCCN3CCCCCC3)cc2)c2ccc(O)cc12 [Bazedoxifene acetate] | -12.7
C[C@H]1O[C@H](O[C@H]2[C@H](O)[C@@H](O)[C@@H](O[C@H]3[C@H](O)[C@@H](O)C(O)O[C@@H]3CO)O[C@@H]2CO)[C@H](O)[C@@H](O)[C@@H]1N[C@H]1C=C(CO)[C@@H](O)[C@H](O)[C@H]1O (stereo not given in full) [Acarbose] | -0.41
CCCCCCCCc1ccc(CCC(N)(CO)CO)cc1 | -17.7
NC(=O)c1ncn([C@@H]2O[C@H](CO)[C@@H](O)[C@H]2O)n1 [Ribavirin] | 1.58
CCOC(=O)[C@H](CCc1ccccc1)N[C@H]1CCc2ccccc2N(CC(=O)O)C1=O [Benazepril hydrochloride] | 1.65
Nc1ccn([C@@H]2O[C@H](CO)[C@@H](O)C2(F)F)c(=O)n1 [Gemcitabine hydrochloride] | -4.38
CCOC(=O)[C@H](CCc1ccccc1)N[C@@H](C)C(=O)N1[C@H](C(=O)O)C[C@@H]2CCC[C@@H]21 [Ramipril] | 2.6
CC(c1cc2ccccc2s1)N(O)C(N)=O (stereo not given) [Zileuton] | -0.123
CC1CNc2c(cccc2S(=O)(=O)N[C@@H](CCCNC(=N)N)C(=O)N2CC[C@@H](C)C[C@@H]2C(=O)O)C1 (stereo not given in full) [Argatroban] | 4.69
C[C@@H]1C[C@H]2[C@@H]3CCC4=CC(=O)C=C[C@]4(C)[C@@]3(F)[C@@H](O)C[C@]2(C)[C@@]1(O)C(=O)CO [Dexamethasone] | 15
